uPA surface inh: inhibitors of cell surface uPA generation. cell surface uPA generation assay, qHTS. hit rate 0.31% among 330,000. Potency, µM (top dose mostly 38.3 µM), without a hit: at the highest dose activity change, negative = inhibition, usual class: inhibitors; active means well fitted inhibition curve with a large enough effect; inconclusive means small, poorly fitted or top-dose-only effect; inactive means no such curve, though single readings can be large or run the other way; tested in mouse RAW 264.7 cells; further: potency means the concentration at half of the fitted maximal effect; on the % scale 0 is the no-effect control and ±100 the full control effect; nearly all actives have a fitted effect of over 55% in size
Sfp inh: inhibitors of Bacillus subtilis Sfp phosphopantetheinyl transferase; Biochemical Sfp PPTase activity, qHTS; hit rate 3.5% among 310,000; Potency, µM, for the others: largest response in the series, negative = inhibition, hits mostly inhibitors;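 further: the enzyme is Sfp with the accession as filed and its product quenches rhodamine fluorescence; potency means the concentration at half of the fitted maximal effect; 0% = enzyme reaction without inhibitor and -100% = no enzyme wells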
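Compounds were incubated with enzyme (final 15 nM) for 15 min at room temperature before substrate addition started the reaction. Fluorescence at 525 nm excitation, 598 nm emission was recorded immediately and after 30 minutes.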
ClpP mod: qHTS Assay for Activators of ClpP; ATP-dependent Clp protease proteolytic subunit (Bacillus subtilis (strain 168)), P80244; purified B. subtilis ClpP, FRET peptide cleavage, 20 min; Potency, µM (top dose mostly 57.5 µM), without a hit: at the top dose activity change, negative = active; hit rate 1.9% among 340,000; active means well fitted falling curve with a large enough effect; inconclusive means small, poorly fitted or top-dose-only effect; inactive means no such curve, though single readings can be large or run the other way; further: potency means the concentration at half of the fitted maximal effect; the source files actives as falling curves though it sought activators and does not explain the sign; nearly all actives have a fitted effect of over 65% in size
Target sequence (P80244 whole entry, looked up): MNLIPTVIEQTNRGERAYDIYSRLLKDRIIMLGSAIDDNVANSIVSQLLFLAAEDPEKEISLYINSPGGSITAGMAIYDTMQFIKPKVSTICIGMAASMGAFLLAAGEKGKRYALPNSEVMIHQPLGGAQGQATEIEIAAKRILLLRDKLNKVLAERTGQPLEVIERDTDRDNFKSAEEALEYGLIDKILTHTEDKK
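Buffer: 100 mM Tris/HCl pH8, 100 mM KCl, 0.05% low protease BSA, 2.5% glycerol, 0.01% Tween-20. ClpP 10 microg/mL final; 20 min RT; delta FRET normalized to ADEP and DMSO controls.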
TCR act: activators of T cell receptors. 330,000 tested, under 10 active. primary human leukocytes, anti-CD3, IL-2 HTRF, 48 h. Potency, µM (highest dose often 9.22 µM), inactives show at the highest dose activation of IL-2 secretion, usual class: activators; further: % of control where 0% means no effect
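Primary human leukocytes incubated 48 hr with anti-CD3 beads plus compound, without co-stimulation. Secreted IL-2 measured by HTRF (europium cryptate/d2 anti-IL-2 pair, 320 nm excitation, 665 nm emission).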
* = called active by the depositor; [ ] = remark or other dose. An excerpt weighted towards active compounds, which were near 4.2% of everything screened. Unless noted, the call rests on the fitted dose curve; in most records, active means well fitted curve in the direction sought with a large enough effect; inconclusive means small, poorly fitted or top-dose-only effect, or another doubt; inactive means no such curve, though single readings can be large; an effect the other way counts as inactive or inconclusive.

Screening CCCCC(=O)Nc1cccc(OCc2cc(=O)n3ccccc3n2)c1 returned ClpP mod -6%.
`Cc1ccc(-c2oc3ncnc(N)c3c2-c2ccc(C)cc2)cc1` gave Sfp inh 11%, ClpP mod 28µM* and TCR act 3%.
COc1ccccc1C(=O)NCCC(=O)NNC(=O)c1ccccc1O was read as uPA surface inh 13%, ClpP mod 25µM* and TCR act -60%.
`COc1cc(-c2nnc(-c3cc(OC)c(OC)c(OC)c3)o2)cc(OC)c1OC` gave uPA surface inh 0%, Sfp inh 17%, ClpP mod 25µM* and TCR act 7%[46.1 µM].
Cc1cc(C)n2nc(C(=O)NNC(=O)c3ccccc3)nc2n1 was read as uPA surface inh 17%, Sfp inh 79µM*, ClpP mod 0% and TCR act 3%.
`O=S(=O)(c1ccc(Cl)cc1)N1CCN(C(=S)NCC2CCCO2)CC1` (configuration not stated) gave uPA surface inh 2%, Sfp inh 5%, ClpP mod -14% and TCR act 8%.
COCCCN1C(=O)C(CC(=O)NC(c2ccccc2)c2ccccc2)CC(C(=O)N2CCOCC2)=C1C (configuration not stated) was read as ClpP mod 1%.
C=CCN1c2ccccc2[C@]23C[C@@H](C(=O)OC)N(S(=O)(=O)c4ccc5c(c4)OCCN5C)C2=NC(C(=O)OC)=C(C(=O)OC)[C@H]13 was read as Sfp inh 9%.
Cc1noc(C)c1-c1cncnc1NCc1cccnc1 was read as Sfp inh 56µM*.
`CCc1ccc(CNC(=O)C2CCN(C(=O)c3ccc(-n4ccc5ccccc54)s3)CC2)cc1` gave ClpP mod 35µM*.
For CCOC(=O)Cc1c(C)nc2cc(-c3ccc(C)cc3)[nH]n2c1=O the results were uPA surface inh 0%, Sfp inh 7%, ClpP mod 16µM* and TCR act -47%.
Screening O=C(CCc1nnc(COc2ccccc2)o1)NC1(c2ccccc2)CC1 returned uPA surface inh 9%, Sfp inh 14%, ClpP mod -1% and TCR act 1%.
`CCCn1c2ccccc2c2cnn(CC(=O)N(CCCOC)Cc3ccco3)c(=O)c21` gave ClpP mod 5%.
COc1ccc(OC)c(-n2c(-c3cnccn3)n[nH]c2=S)c1 was read as uPA surface inh 3%, Sfp inh -20%, ClpP mod 1% and TCR act 1%.
`CCCCN1C(=O)C2Cc3c([nH]c4ccccc34)CN2C1=S` (configuration not stated) gave uPA surface inh -1%, Sfp inh 56µM* and TCR act 1%.
`O=C1C=CC(=O)N1N(c1ccccc1)c1ccccc1` gave uPA surface inh -3%, Sfp inh 32µM*, ClpP mod -2% and TCR act 0%[46.1 µM].
Screening O=C1OC(c2ccc(Cl)cc2)=C/C1=C/c1cccnc1 returned uPA surface inh 6%, Sfp inh -1%, ClpP mod -4% and TCR act -46%.
For Nc1c(S(=O)(=O)c2cccs2)c2nc3ccccc3nc2n1Cc1ccccc1 the results were uPA surface inh -1%, Sfp inh -4%, ClpP mod 35µM* and TCR act 5%.
`Cc1ccc(C(=O)NC(=S)Nn2cnnc2)cc1` gave uPA surface inh -1%, Sfp inh 28µM*, ClpP mod -3% and TCR act -1%[46.1 µM].
For Cc1ccc(-c2nnc(Nc3ccc(S(N)(=O)=O)cc3)c3ccccc23)cc1S(=O)(=O)N1CCOCC1 the results were ClpP mod 6%.
`CC(=O)N1CCC2(CC1)OC(=O)C(C)=C2C(=O)Nc1cccc(Cl)c1C` gave ClpP mod -5%.
`O=C(CC1SC(=O)N(c2ccccc2)C1=O)Nc1ccc(Cl)cc1` (configuration not stated) gave uPA surface inh -2%, Sfp inh -19%, ClpP mod -3% and TCR act 0%.
For COc1cc(/C=C2/C(=O)ON=C2c2ccccc2)ccc1O the results were uPA surface inh 2%, Sfp inh 50µM*, ClpP mod -1% and TCR act -6%[46.1 µM].
Screening COc1cc(C(=O)CSc2nnc(-c3ccc(O)cc3)n2CC2CCCO2)ccc1NC(C)=O (configuration not stated) returned uPA surface inh 8%, Sfp inh inconclusive, ClpP mod 0% and TCR act -2%.
Screening COc1ccc(C2CC(c3ccc4ccccc4c3)=NN2C(=O)CSc2ncccn2)cc1 (configuration not stated) returned uPA surface inh 0%, Sfp inh -8%, ClpP mod 22µM* and TCR act 3%[46.1 µM].
`CSc1ccccc1NC(=O)c1noc2c1CCC2` gave Sfp inh 20µM*, ClpP mod 0% and TCR act -6%.
C=CCNC(=O)c1ccsc1N was read as ClpP mod -9%.
Screening Cc1ccc(Cl)cc1NC(=O)Cn1c(=O)n(Cc2ccc(C(=O)NCc3ccc4c(c3)OCO4)cc2)c(=O)c2ccccc21 returned ClpP mod 11µM*.
`COc1ccc(Cl)cc1NC(=O)NCCc1c(C)nn(C)c1C` gave ClpP mod 0%.
Screening CC(Cc1ccc(O)c(O)c1)C(C)Cc1ccc(O)c(O)c1 (configuration not stated) returned uPA surface inh inconclusive, Sfp inh 40µM*, ClpP mod 0% and TCR act -8%.
CCOC(=O)/C(C#N)=C1\CCCN1CC(N)=S was read as uPA surface inh 0%, Sfp inh 35µM* and TCR act -1%[46.1 µM].
`COc1ccc(OC)c(CNC(=O)c2ccc(Sc3ccc(C)cc3)c(N)c2)c1` gave ClpP mod 5%.
Nc1nonc1C(=O)N/N=C/c1ccc(Br)o1 was read as uPA surface inh 5%, Sfp inh -15% and TCR act 1%.
CCCNC(C)C(=O)Nc1ccccc1C (configuration not stated) was read as uPA surface inh -20%, Sfp inh 3%, ClpP mod 1% and TCR act 3%.
Screening O=C(Oc1ccccc1Cl)c1ccccc1 returned uPA surface inh 0%, ClpP mod -3% and TCR act 1%.
Screening Cc1nc(SCC(=O)Nc2nc3ccccc3s2)c(C#N)c(C)c1C returned uPA surface inh inconclusive, Sfp inh 50µM*, ClpP mod 1% and TCR act 4%[46.1 µM].
`CCN(CC)S(=O)(=O)c1cccc(-c2n[nH]c(=S)n2/N=C/c2ccc(OC)cc2)c1` gave uPA surface inh -2%, Sfp inh 79µM*, ClpP mod 0% and TCR act 6%[46.1 µM].
COc1ccc2oc3cc(NCCN(C)C)ccc3c(=O)c2c1 was read as ClpP mod 4%.
For COc1cccc(CC(=O)NCc2ccc3c(c2)CCN3C(C)=O)c1 the results were ClpP mod -2%.
For Cc1cccc2nc(=S)n(C(=O)c3ccco3)n12 the results were uPA surface inh 6%, Sfp inh 16µM* and ClpP mod -12%.
Screening Cc1ccc2cc(CN(C(=O)c3ccco3)c3ccccc3C)c(=O)[nH]c2c1 returned uPA surface inh 10%, Sfp inh 50µM*, ClpP mod inconclusive and TCR act -1%.

Source: PubChem BioAssay (National Center for Advancing Translational Sciences (NCATS))
